MsrA act = activates bovine MsrA enzyme | AID 602163 | purified bovine MsrA, absorbance read-out | 360,000 compounds, 0.3% hits | activation, % at 10.6 µM; in the data active = activation above about 7.5%
GC-A act = GC-A (human) enzyme activation; activation, % at 10 µM; 370,000 compounds, 0.14% hits; HEK293 GC-A cells, cGMP TR-FRET, EC30 ANP; 0% at EC30 ANP, 100% saturating ANP; AID 1671463; in the data active = activation above about 40%
Target sequence (P16066 whole entry, looked up): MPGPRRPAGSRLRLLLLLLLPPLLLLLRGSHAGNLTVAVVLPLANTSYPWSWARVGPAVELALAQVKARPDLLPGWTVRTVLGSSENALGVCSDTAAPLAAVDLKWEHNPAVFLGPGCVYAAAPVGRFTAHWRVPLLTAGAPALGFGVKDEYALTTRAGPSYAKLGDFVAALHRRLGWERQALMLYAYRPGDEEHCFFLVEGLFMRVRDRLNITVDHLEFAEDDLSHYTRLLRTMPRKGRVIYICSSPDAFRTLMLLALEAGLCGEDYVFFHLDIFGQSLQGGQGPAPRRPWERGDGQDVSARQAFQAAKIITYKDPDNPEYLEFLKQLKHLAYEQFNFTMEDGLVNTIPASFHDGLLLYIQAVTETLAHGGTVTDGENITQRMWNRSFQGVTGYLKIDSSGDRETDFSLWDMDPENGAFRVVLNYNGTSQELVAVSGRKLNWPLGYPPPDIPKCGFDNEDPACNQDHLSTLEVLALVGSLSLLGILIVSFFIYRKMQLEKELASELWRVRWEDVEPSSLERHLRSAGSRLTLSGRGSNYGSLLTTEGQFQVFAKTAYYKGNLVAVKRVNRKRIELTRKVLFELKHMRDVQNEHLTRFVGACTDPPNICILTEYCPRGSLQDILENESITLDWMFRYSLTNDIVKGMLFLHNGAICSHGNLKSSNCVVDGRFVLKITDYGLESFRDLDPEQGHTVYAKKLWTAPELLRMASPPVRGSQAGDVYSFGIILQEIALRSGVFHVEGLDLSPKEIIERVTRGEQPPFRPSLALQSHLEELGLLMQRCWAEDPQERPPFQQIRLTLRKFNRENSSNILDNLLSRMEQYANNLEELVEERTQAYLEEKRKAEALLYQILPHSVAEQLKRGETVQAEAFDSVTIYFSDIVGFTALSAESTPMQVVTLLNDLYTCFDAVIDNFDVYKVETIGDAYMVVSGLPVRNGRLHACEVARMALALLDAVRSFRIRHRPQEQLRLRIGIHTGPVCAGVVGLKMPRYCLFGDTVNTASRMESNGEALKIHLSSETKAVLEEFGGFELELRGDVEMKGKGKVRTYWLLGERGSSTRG
MsrA inhibitor = inhibitors of bovine MsrA | purified bovine MsrA, absorbance read-out | inhibition, % at 15.5 µM | 360,000 compounds, 0.75% hits
NPR2 activator = GC-B (human) receptor activation; P20594; HEK293-GC-B cells, CNP EC30, cGMP TR-FRET; 0% at EC30 CNP, 100% saturating CNP; activation, % at 10 µM; 370,000 compounds, 0.11% hits; AID 1920062;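 active = activation at 10 µM reaching about 35% in either raw or pattern-adjusted values, limit read from the data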
MsrA inh confirm = confirmation of bovine MsrA inhibitors | inhibition, % at 15.5 µM | purified bovine MsrA, absorbance read-out | 2,300 compounds, 41% hits | shares compounds with MsrA inhibitor;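 note: coupled to thioredoxin reductase with NADPH and selenocystamine and DMSO as substrate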
A number is an active result. Shown are actives, neighbours in structure and some others; about 1.2% of the full set was active somewhere. Cut-off read from the data, not from the text of the source, unless noted: active = inhibition above about 4.5%; inactive = the rest.

Screening COC(=O)c1[nH]c2c(c1C(=O)OC)CCc1ccccc1-2 returned MsrA act inactive, GC-A act inactive, MsrA inhibitor 5.6, NPR2 activator inactive and MsrA inh confirm inactive.
`COC(=O)c1ccc(/C=N/NC(=S)NC(C)C)cc1` gave MsrA act inactive, GC-A act inactive, MsrA inhibitor inactive and NPR2 activator inactive.
COc1ccc(-c2nn3c(-c4n[nH]c5c4CCC5)nnc3s2)cc1 was read as GC-A act inactive and NPR2 activator inactive.
COc1cc2oc(-c3ccc(O)cc3)cc(=O)c2c(OC)c1O was read as MsrA act inactive, GC-A act inactive, MsrA inhibitor 7.1, NPR2 activator inactive and MsrA inh confirm inactive.
`COCCN(CCOC)C(=O)c1sc2nc(-c3ccccc3)cn2c1C` gave MsrA act inactive, GC-A act inactive, MsrA inhibitor inactive and NPR2 activator inactive.
O=C1c2ccccc2C2Cc3nnccc3CN12 (configuration not stated) was read as GC-A act inactive, MsrA inhibitor inactive and NPR2 activator inactive.
For COc1ccc(-c2nnc(-c3cccnc3)o2)cc1OC the results were MsrA act inactive, GC-A act inactive, MsrA inhibitor inactive and NPR2 activator inactive.
CN1/C(=C\C=O)C(C)(C)c2ccccc21 was read as MsrA act inactive, GC-A act inactive, MsrA inhibitor 6.8, NPR2 activator inactive and MsrA inh confirm 6.0.
C[C@H]1CN(C(=O)OC(C)(C)C)CCN1c1ccc(Br)c(C#N)c1 was read as GC-A act inactive, MsrA inhibitor inactive and NPR2 activator inactive.
Screening N#CCn1c2ccccc2c2nc3ccccc3nc21 returned MsrA act inactive, GC-A act inactive, MsrA inhibitor inactive and NPR2 activator inactive.
`O=C(/C=C/c1cccs1)Nc1nccs1` gave MsrA act inactive, GC-A act inactive, MsrA inhibitor 6.4, NPR2 activator inactive and MsrA inh confirm 7.2.
CCOc1cc(/C=C2/NC(=O)N(CC(=O)Nc3cccc(C)c3)C2=O)ccc1O was read as MsrA act inactive, GC-A act inactive, MsrA inhibitor inactive and NPR2 activator inactive.
`Cc1ccc(C2=N/C(=C/N3CCOCC3)C(=O)O2)cc1` gave MsrA act inactive, GC-A act inactive, MsrA inhibitor 6.5, NPR2 activator inactive and MsrA inh confirm 7.6.
Screening COc1cc(/C=N\NC(=O)CNC(=O)C2COc3ccccc3O2)ccc1O (configuration not stated) returned MsrA act inactive, GC-A act inactive, MsrA inhibitor inactive and NPR2 activator inactive.
CC(=O)c1ccc(N2CCN(S(=O)(=O)c3cccc4nsnc34)CC2)cc1 was read as MsrA act inactive, GC-A act inactive, MsrA inhibitor 4.7, NPR2 activator inactive and MsrA inh confirm inactive.
Screening O=[N+]([O-])c1ccc(O)c(C=Nc2cccc3ccccc23)c1 returned MsrA act inactive, GC-A act inactive, MsrA inhibitor inactive and NPR2 activator inactive.
COc1cc2c(cc1NC(=O)CSc1nnc(-c3ccccc3C)n1Cc1ccco1)oc1ccccc12 was read as GC-A act inactive and NPR2 activator inactive.
`CC1Cc2nc(SCC(=O)Nc3ccc4c(c3)OCCO4)n(C)c(=O)c2S1` (configuration not stated) gave MsrA act inactive, GC-A act inactive, MsrA inhibitor 5.0, NPR2 activator inactive and MsrA inh confirm inactive.
CC1(C)Cc2c(cnn2-c2ccc(F)cc2)C(NC(=O)c2ccc(=O)oc2)C1 (configuration not stated) was read as MsrA act inactive, GC-A act inactive, MsrA inhibitor 6.4, NPR2 activator inactive and MsrA inh confirm 5.5.
`O=C(Oc1ccccc1)n1c(=S)oc2ccccc21` gave MsrA act inactive, GC-A act inactive, MsrA inhibitor inactive and NPR2 activator inactive.
N#CC(C#N)=C1NC(N)=C(C#N)C(c2ccccc2)=C1C#N was read as MsrA act inactive, GC-A act inactive, MsrA inhibitor 7.2, NPR2 activator inactive and MsrA inh confirm 6.7.
CCc1cccc(C)c1NC(=O)c1cc(=O)[nH]c2ccc(S(=O)(=O)N3CCOCC3)cc12 was read as MsrA act inactive, GC-A act inactive, MsrA inhibitor 16.9, NPR2 activator inactive and MsrA inh confirm 28.4.
For Oc1c(Br)cc(/C=N/Nc2ccc(Cl)nn2)cc1Br the results were MsrA act inactive, GC-A act inactive, MsrA inhibitor 5.9, NPR2 activator inactive and MsrA inh confirm inactive.
`Cc1c(NC(=O)NC(=O)c2ccc(F)cc2)c(=O)n(-c2ccccc2)n1C` gave MsrA act inactive, GC-A act inactive, MsrA inhibitor inactive and NPR2 activator inactive.
`CCOC(=O)[C@@]12CCCC3=C1N(CCC3)C(=O)[C@H]2CC(=O)N1CCCC1` gave GC-A act inactive and NPR2 activator inactive.
Screening CC(SC(C)C(=O)NN=Cc1c[nH]c2ccccc12)C(=O)NN=Cc1c[nH]c2ccccc12 (configuration not stated) returned MsrA act inactive, GC-A act inactive, MsrA inhibitor 5.0, NPR2 activator inactive and MsrA inh confirm inactive.
`Cc1ccc(C2=N/C(=C\N3CCCCC3)C(=O)O2)cc1` gave MsrA act inactive, GC-A act inactive, MsrA inhibitor 6.1, NPR2 activator inactive and MsrA inh confirm 5.9.
Screening CS(=O)(=O)c1ccc(-c2nnc(NC(=O)c3ccc(S(=O)(=O)N4CCCC4)cc3)o2)cc1 returned MsrA act inactive, GC-A act inactive, MsrA inhibitor 5.1, NPR2 activator inactive and MsrA inh confirm inactive.
Screening CN(C)c1ccc(N=C/C=C2\N(C)c3ccccc3C2(C)C)cc1 returned MsrA act inactive, GC-A act inactive, MsrA inhibitor 5.0, NPR2 activator inactive and MsrA inh confirm inactive.
For CC(NC(=O)Cc1cccs1)c1ccccc1 (configuration not stated) the results were MsrA act inactive, GC-A act inactive, MsrA inhibitor inactive and NPR2 activator inactive.
CCOC(=O)/C(C#N)=C/Nc1ccccc1NS(=O)(=O)c1cccc(C(C)=O)c1 was read as MsrA act inactive, GC-A act inactive, MsrA inhibitor 6.0, NPR2 activator inactive and MsrA inh confirm inactive.
For O=[N+]([O-])c1ccc(CN2CCOCCOCCN(Cc3ccc([N+](=O)[O-])cc3Cl)CCOCC2)c(Cl)c1 the results were GC-A act inactive and NPR2 activator inactive.
For COCC(=O)N[C@H]1C[C@@H]2O[C@H](CO)CC[C@@H]2O[C@@H]1CCc1ccc(-c2ccccc2)cc1 the results were GC-A act inactive and NPR2 activator inactive.
For C=CCn1cnc2scc(-c3ccc(OC)cc3)c2c1=O the results were MsrA act inactive, GC-A act inactive, MsrA inhibitor inactive and NPR2 activator inactive.
